Experimental findings from PubChem BioAssay (NCI) are described below.

Structures are written as SMILES. The panel holds about 83,000 compounds, 20% with a hit somewhere; the sample as a whole holds those more often.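 Plates (96-well) were seeded with cells, treated with compound at one concentration, and incubated for 48 hours before percent growth was determined.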 Activity calls are given as the source filed them. The calls were made as follows: active = growth percent below 10; inactive = the rest.

The assay deals with HL-60(TB) leukemia. The assay can be described thus: NCI-60 one-dose screen, 48 h (100 = growth as untreated, 0 = no growth, -100 = all killed). The conditions noted are these: 10 µM unless noted.
As to `CCC(O)C(C)(C)C` (stereo not given), the growth was 114% (inactive).

Consider `NS(=O)(=O)c1ccc(CCN2C(=O)C3C(C2=O)C2(Cl)C(Cl)=C(Cl)C3(Cl)C2(Cl)Cl)cc1` (stereo not given), for which the growth was 78.4% (inactive).

With `CCOC(=O)c1cnc2sc(-c3ccc(OC)cc3)nc2c1Cl`, the growth was 93.8% (inactive).

In the case of `CCOC(=O)C1C(=O)C=C(c2cc(OC)c(OC)c(OC)c2)CC1c1sc(N(C)Cc2ccccc2)nc1Cl` (stereo not given), the growth was 80.4% (inactive).

Turning to `CC1(C)N=C(N)N=C(N)N1c1cccc(CCCCc2ccccc2)c1`, the growth was -76% (active).

Regarding `C[C@H](NC(=O)c1snnc1C1CC1)c1c(F)cccc1Cl`, the growth is 146% (inactive).

For the compound `COc1ccc(C(=O)c2cc(C)c(OC)c(C)c2)c(OC)c1N(C(=O)CCl)C(=O)CCl`, the growth is -42.3% (active).

In the case of `O=c1oc2ccccc2cc1-c1csc(N/N=C/c2cc3ccccc3nc2Cl)n1`, the growth is 116% (inactive).

Take `CSc1ccc(N(C)c2nc(C)nc3c2CCC3)cc1`: the growth is -28.3% (active).

In the case of `Cc1csc(Nc2nc(-c3ccccn3)nc(C(Cl)(Cl)Cl)n2)n1`, the growth was 77.4% (inactive).

On to `COc1ccc2nc3cc(Cl)ccc3c(NCCNCC(C)O)c2c1` (stereo not given), for which the growth was 21.8% (inactive).

On to `COCn1c(C(=O)OC)cc2oc(/C=C3/SC(=S)N(N)C3=O)cc21`, for which the growth was 76.9% (inactive).

Consider `O=C(/C=C/C=C/c1c(C2CC2)nc2ccccc2c1-c1ccc(F)cc1)c1cccs1`, for which the growth is -17.5% (active).

As to `NS(=O)(=O)c1cnccc1Sc1ccncc1S(N)(=O)=O`, the growth is 82.5% (inactive).

Regarding `CCCCOc1cc(C(=O)NCCN(CC)CC)c2ccccc2n1`, the growth is 96.7% (inactive).

Consider `CC(C)(C)[Si](C)(C)OC1[C@@H](CNC(=O)NC(=O)CCl)O[C@@H](n2cnc3c(N)ncnc32)[C@H]1O[Si](C)(C)C(C)(C)C` (stereo not given in full), for which the growth was -64.2% (active).

With `CCN1CCN(c2cc(C(=O)Nc3cccc(Nc4ccc5c(OC)cccc5n4)c3)cc(C(F)(F)F)c2)CC1`, the growth is 62.6% (inactive).

For the compound `CCOC(=O)C1=NN(c2ccccc2)C2=NC(=O)/C(=C\c3cn(-c4ccccc4)nc3-c3cc4ccccc4o3)C(=O)N12`, the growth was 76.4% (inactive).

On to `CCCCCC(=O)Oc1ccc(/C(=C(/C)Cc2ccc(OC)cc2)c2ccc(OCCCN(C)C)cc2)cc1`, for which the growth was 62% (inactive).

As to `C/C(CC(=O)NNc1ccc([N+](=O)[O-])cc1)=N\Nc1ccc([N+](=O)[O-])cc1`, the growth is 28.8% (inactive).

Take `COc1ccc(C(C)c2cc(OC)c(OC)c(OC)c2)cc1` (stereo not given): the growth is -15.6% (active).

Consider `COc1cc(NC(=O)C2=C(N3CCOCC3)/C(=C/c3ccc(Cl)cc3)CC2)cc(OC)c1OC`, for which the growth was 21.6% (inactive).

As for `Cc1nc2cc(Nc3nc(Nc4ccc(F)cc4)nc(-c4ccc(Cl)cc4)n3)ccc2n1Cc1ccccc1`, the growth is -29.6% (active).

Regarding `COc1cc2c(C#N)n3c(c2cc1OC)C(=O)C(c1ccccc1)Oc1ccccc1-3` (stereo not given), the growth is 61.1% (inactive).

As to `CC(C)CC(=O)Nc1n[nH]c2c1CN(C(=O)C1CCN(C)CC1)C2(C)C`, the growth is -26.2% (active).

Regarding `CCCCCCCC/C=C\CCCCCCCCOc1ccc(CC(=O)NCC[N+](C)(C)C)cc1`, the growth was -35.7% (active).

Consider `COc1ccc(C(=O)C[C@]2(O)C(=O)Nc3c(Cl)ccc(Cl)c32)cc1`, for which the growth is -6.62% (active).

With `CCN(CC)Cc1cc(Nc2ccnc3cc(Cl)ccc23)cc(-c2ccc(Cl)cc2)c1O`, the growth was 51.3% (inactive).

For the compound `CC(=O)Nc1ccc(S(=O)(=O)N/N=C\c2ccc(Cl)c(Cl)c2)cc1`, the growth was 1.93% (active).

As for `CCCn1c2cc(OCc3cn(-c4ccc(Br)cc4)nn3)ccc2c2ccnc(C)c21`, the growth was -61.3% (active).

`O=C1CN(Cc2ccc(C(=O)NO)cc2)C(=O)[C@@H](Cc2ccccc2)N1`: the growth is 130% (inactive).

As to `Cc1cc(N=C2C=CC(=[N+](C)C)C=C2)c(N)cc1N`, the growth was 122% (inactive).

In the case of `Cc1ccc(S(=O)(=O)/C(=C\c2ccc(Cl)cc2)C(=O)c2ccccc2)cc1`, the growth is 97.1% (inactive).

As to `CC(=O)Nc1ccc2c(c1)Cc1c(F)c(F)c(F)c(F)c1-2`, the growth is 65.5% (inactive).

For the compound `COc1ccc2c(c1)C(=O)/C(=C/c1cccc(OCC(=O)c3ccc([N+](=O)[O-])cc3)c1)CO2`, the growth is -46.6% (active).

For the compound `CNC(=S)NC(C)(C)C`, the growth is 92.6% (inactive).

As to `C=C1C(=O)O[C@H]2[C@H]1CC/C(COC(=O)NCc1cn(C)c3ccccc13)=C\CC[C@@]1(C)O[C@@H]21`, the growth is -48.5% (active).

Take `Nc1ncc(-c2ccc3ncnc(N4CCc5ccc(Cl)cc54)c3c2)cc1C(F)(F)F`: the growth is 22.9% (inactive).

For `CCOc1ccc(-c2nc3ccc(-c4nc5ccc(N6CCN(C)CC6)cc5[nH]4)cc3[nH]2)cc1`, the growth is -57.9% (active).

On to `Cc1c(Cl)cccc1NC(=O)c1sc2nc3c(cc2c1N)CCCC3`, for which the growth is 5.57% (active).
